Sampled rows, rich in hits. Any-hit rate of the full collection: about 4.6%.
Wee1 degr inh: human Wee1 degradation inhibition, primary screen. AID 1321. reporter increase, % at 5 µM. 220,000 tested, 1.2% active. P30291. HeLa Luc-Wee1K328M stability, luciferase luminescence; 100% = proteasome inhibitor MG132 effect;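 active = activation above the mean of all tested compounds plus 3 SD, set per screening run, cut at about 8.8% in these data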;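 also: cells exposed to compound for 20 h before luminescence read; 0% = DMSO alone and 100% = MG132 at 30 µM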
Target sequence (P30291 whole entry K328M): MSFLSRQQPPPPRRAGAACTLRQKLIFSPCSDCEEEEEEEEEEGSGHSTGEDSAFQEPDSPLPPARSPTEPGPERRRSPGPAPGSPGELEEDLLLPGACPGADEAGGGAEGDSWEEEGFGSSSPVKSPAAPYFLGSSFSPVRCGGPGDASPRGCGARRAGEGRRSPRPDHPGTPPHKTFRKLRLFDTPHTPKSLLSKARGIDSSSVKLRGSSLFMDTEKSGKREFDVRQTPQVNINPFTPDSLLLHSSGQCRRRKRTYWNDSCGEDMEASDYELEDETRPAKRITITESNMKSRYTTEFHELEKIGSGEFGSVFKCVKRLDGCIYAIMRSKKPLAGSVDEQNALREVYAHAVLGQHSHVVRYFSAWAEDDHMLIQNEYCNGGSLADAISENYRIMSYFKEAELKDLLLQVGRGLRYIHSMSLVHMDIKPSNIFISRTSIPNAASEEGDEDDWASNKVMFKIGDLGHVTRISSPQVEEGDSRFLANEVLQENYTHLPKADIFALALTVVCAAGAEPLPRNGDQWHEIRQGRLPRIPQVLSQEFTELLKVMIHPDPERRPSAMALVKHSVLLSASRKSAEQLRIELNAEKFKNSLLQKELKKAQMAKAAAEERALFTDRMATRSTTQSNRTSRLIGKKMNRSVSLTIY
ssDAF-12 act: S. stercoralis DAF-12 activation, primary screen; HEK293 ssDAF-12/GRIP1 lit1-tk-luc reporter, luminescence; % of 3 µM dafachronic acid response; activation, % at 6.8 µM; 370,000 tested, 1% active; AID 652126;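 active = activation above the mean over all tested compounds plus 3 SD, cut at about 0.9% in these data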;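 also: 0% = DMSO-only wells and 100% = 3 µM delta7-dafachronic acid wells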
DAX1 inh-1: inhibitors of human orphan nuclear receptor DAX1 (NR0B1); P51843; HEK293 Gal4-DAX1 luciferase reporter, luminescence; inhibition, % at 6.75 µM; 340,000 tested, 0.99% active; AID 504766;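 active = inhibition above the mean over all tested compounds plus 3 SD, cut at about 4.2% in these data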;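 also: 0% = DAX1-transfected cells with DMSO and 100% = empty-vector control cells with DMSO; inhibition shows as a rise in luminescence from relieved DAX1 repression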
DAX1 inh-2: DAX1 (NR0B1) inhibition, primary screen; HEK293T StAR-luciferase reporter, SF-1/DAX-1 repression relief; inhibition, % at 6.8 µM; 370,000 tested, 1.1% active;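 active = inhibition above the mean over all tested compounds plus 3 SD, cut at about 3.6% in these data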;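 also: 0% = DAX-1 cells with DMSO and 100% = cells lacking DAX-1 with DMSO; higher inhibition means more luminescence from relief of DAX-1 repression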
hgDAF12 agonist: agonists of H. glycines DAF-12 nuclear receptor; HEK293 GAL4-hgDAF12 UAS-luciferase reporter, agonist luminescence; normalized to butyrate control; activation, % at 6.8 µM; 370,000 tested, 1.8% active;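 active = activation above a cutoff set at the mean of all screened compounds plus 3 SD, cut at about 10% in these data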;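 also: 0% = DMSO wells and 100% = sodium butyrate wells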
hcDAF-12 act: activators of H. contortus DAF-12 nuclear receptor; AID 652067; HEK293 hcDAF-12 lit1-tk-luc reporter, luminescence; 0% DMSO, 100% Δ7-dafachronic acid; 370,000 tested, 1.4% active; activation, % at 6.8 µM;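 active = activation above the mean of all tested compounds plus 3 SD, cut at about 5.5% in these data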;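 also: 100% = response to 3 µM Δ7-dafachronic acid high control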
Wee1 degr conf: human Wee1 degradation inhibition, confirmation; shares compounds with Wee1 degr inh; HeLa Luc-Wee1K328M degradation, luminescence; vehicle 0%, proteasome-blocked wells 100%; activation, % at 5 µM; 1,100 tested, 4% active; AID 1410; in the data active = activation above about 8.9%
The depositor's hits bear a star; · = not tested or not shown.

SMILES	Wee1 degr inh	ssDAF-12 act	DAX1 inh-1	DAX1 inh-2	hgDAF12 agonist	hcDAF-12 act	Wee1 degr conf
O=C1OCC2=C1C(c1ccc(Cl)cc1)CC(=O)N2c1ccc(F)cc1 (configuration not stated)	14*	-1	-1	-1	6	0	2
Cc1cc(CN2CCCC(CO)(Cc3cccc(Cl)c3)C2)n[nH]1 (configuration not stated)	14*	-1	0	0	0	-1	0
O=C(CCl)N1c2ccccc2Oc2ccc3ccccc3c21	·	-1	2	-4	1	1	·
O=C(CNC(=O)c1cccc(F)c1)OCC(=O)N1CCCCC1	15*	0	-1	0	2	2	0
COC(=O)c1ccc(NC(=O)CSc2nnc(-c3cccnc3)o2)cc1	·	-1	0	1	-1	0	·
S=C(c1cccs1)N1CCCC1	0	-1	-1	0	3	-1	·
COc1cc(O)c(C=Nc2ccccc2NS(=O)(=O)c2ccc(C)cc2)c(OC)c1	·	-1	0	-1	2	-1	·
Cc1ccc2c(COC(=O)c3n[nH]c4ccccc34)cc(=O)oc2c1	14*	-1	1	1	2	0	-1
Cc1[nH]c(N=Nc2ccccc2)nc1N=Nc1ccccc1	6	-1	-1	-1	-5	-2	·
CC(C)(C)c1ccc(C(=O)Nc2ccc(F)cc2)s1	12*	0	3	2	10	6.3*	7
COc1cccc(/C=N/Nc2ccc(S(=O)(=O)O)cc2)c1O	18*	-1	0	0	1	1	5
O=C(CCC(=O)NC1CC1)Nc1nnc(C2CCCCC2)s1	-1	-1	0	-1	0	-2	·
CCOC(=O)c1[nH]c2c(c1-c1ccccc1)C(=O)CC(c1ccc(OC)c(OC)c1)C2 (configuration not stated)	20*	-2	-4	-2	-6	-5	1
Cc1cccc(C)c1-n1c(SCC(=O)Nc2ccc(C(=O)O)cc2)nnc1-c1cccc(S(=O)(=O)N(C)C)c1	12*	0	1	0	2	0	-1
CC1(C)Oc2ccc(NC(=O)c3ccco3)cc2O1	13*	0	3	2	11*	3	-1
CCOC(=O)c1ccc(NC(=O)C(CC)(CC)C(=O)OCC)cc1	16*	-2	0	0	2	-1	-2
Cc1ccc2nc3c(cc(C(=O)NCCCn4ccnc4)n3C)c(=O)n2c1	23*	-1	-1	0	-1	-2	2
COc1ccc(CCNC(=O)C(C(=O)c2ccc(F)cc2)n2ccccc2=O)cc1OC (configuration not stated)	-1	-1	-1	0	1	-1	·
O=C(c1cccc(C(F)(F)F)c1)C1CCCN(Cc2ccc(OCCO)cc2)C1 (configuration not stated)	13*	-1	0	0	4	-1	-2
Cc1ccccc1-n1cc(-c2ccc(Br)cc2)nc1SCC(N)=O	13*	-1	·	0	-2	-3	3
COc1ccc(-c2cc(C(=O)OCC(=O)NC3CC3)c3ccccc3n2)cc1	·	-1	0	-1	2	-1	·
Cc1c(NS(=O)(=O)c2ccc3c(c2)NC(=O)CC(=O)N3)cccc1[N+](=O)[O-]	·	-1	0	0	0	-2	·
CC(=O)Nc1ccc(/C=C(\C#N)S(=O)(=O)c2ccc(C)cc2)cc1	·	-1	-2	0	1	-1	·
O=C(O)C1CSC(c2ccncc2)N1 (configuration not stated)	-2	·	0	·	·	·	·
COc1ccc2c(c1OC)C(=O)OC2Nc1nc(-c2cc3cc([N+](=O)[O-])ccc3oc2=O)cs1 (configuration not stated)	-2	-1	-1	0	0	-2	·
SMILES	Wee1 degr inh	ssDAF-12 act	DAX1 inh-1	DAX1 inh-2	hgDAF12 agonist	hcDAF-12 act	Wee1 degr conf
COc1ccc(C)cc1-n1nnnc1SC(C)C(=O)NC1CCCC1 (configuration not stated)	·	-1	0	-2	-1	-1	·
O=C(O)CNC(=O)CC1S/C(=N/N=C2/NC(=O)CS2)NC1=O (configuration not stated)	13*	-1	0	0	-2	-2	-1
COc1ccc(-c2nc(-c3ccc4c(c3)OCO4)[nH]c2-c2ccc(OC)cc2)cc1	13*	-2	-1	-1	-1	-2	0
CN(C)Cc1csc(NC(=O)Nc2ccccc2Oc2ccccc2)n1	·	-1	·	-1	3	-3	·
Fc1ccc(N2CCN(c3nc(-c4ccco4)cc(C(F)(F)F)n3)CC2)cc1	0	-1	0	0	0	2	·
CC(C=CC(O)=C1C(=O)CNC1=O)=C[C@@H](C)C1OC2(C)OC(C(=O)C3O[C@@]32C)C1C (some centres not stated)	·	0	·	1	0	-1	·
O=C(NC1CCCCC1)NC1CC2CCC(C1)N2C(=O)NC1CCCCC1 (configuration not stated)	15*	·	·	·	·	·	-1
COc1cc(C)c(C)cc1S(=O)(=O)N1CCN(Cc2ccccc2)CC1	14*	-1	-1	1	0	-2	4
COC(=O)c1ccc(NS(=O)(=O)N(C)C)cc1	1	-1	0	0	0	1	·
O=C(NCc1ccccc1Cl)c1[nH]c(C(F)(F)F)nc1-c1ccccc1	·	-1	·	-1	-2	1	·
CCOC(=O)[C@@]12CCC3=C1N(CCC3)C(=O)[C@H](CC(=O)N1CCN(C(=O)C3CC3)CC1)C2	·	0	·	-1	-2	-1	·
COc1ccc(CN(Cc2cccn2C)S(=O)(=O)c2ccc(F)cc2)cc1	11*	0	2	0	-3	1	-1
C/C(=N\NC(=O)c1csc(C)c1C)c1ccc(Cl)s1	12*	-1	3	0	2	1	2
C[C@@H]1CCN(C2CC2)S(=O)(=O)c2c(cccc2N2CCC[C@H]2CO)O1	·	-1	·	0	2	-1	·
Cc1cc(C2=CC(=O)C[C@H](c3ccc(F)cc3)C2)ccc1F	·	-2	0	-1	-4	0	·
C[C@@H](C(=O)NCC1CCCO1)N1C(=O)N2CCc3c([nH]c4ccccc34)[C@@]2(C)C1=O (some centres not stated)	·	-1	3	0	-2	1	·
Cc1ccc(/C=C/C(=O)c2ccc(O)cc2)cc1	17*	-1	4.4*	0	11*	2	0
CCOC(=O)[C@]12CCC=C1N(Cc1ccc(Cl)cc1Cl)C(=O)[C@H](CC(=O)N1CCN(C(=O)c3ccco3)CC1)C2	·	-1	·	-1	-2	1	·
COc1ccc(-n2nc([N+](=O)[O-])c(=NCCc3ccc(C)cc3)n2O)cc1	25*	-1	1	0	-2	-2	4
